What all share (parameters): scale not given: direction of the effect not stated beside the values
In test [1] the target is Protein translocase subunit SecA (Escherichia coli (strain K12)) (UniProt P10408). As to the kind of experiment: Assay to Identify E. coli SecA ATPase Inhibitors. It is filed as functional. Conditions: 30 µM.
Test [2] concerns the target T1, Ubiquitin-activating enzyme e1, putative (Leishmania donovani (strain BPK282A1)) (UniProt E9BSI1).
T1 sequence (whole entry): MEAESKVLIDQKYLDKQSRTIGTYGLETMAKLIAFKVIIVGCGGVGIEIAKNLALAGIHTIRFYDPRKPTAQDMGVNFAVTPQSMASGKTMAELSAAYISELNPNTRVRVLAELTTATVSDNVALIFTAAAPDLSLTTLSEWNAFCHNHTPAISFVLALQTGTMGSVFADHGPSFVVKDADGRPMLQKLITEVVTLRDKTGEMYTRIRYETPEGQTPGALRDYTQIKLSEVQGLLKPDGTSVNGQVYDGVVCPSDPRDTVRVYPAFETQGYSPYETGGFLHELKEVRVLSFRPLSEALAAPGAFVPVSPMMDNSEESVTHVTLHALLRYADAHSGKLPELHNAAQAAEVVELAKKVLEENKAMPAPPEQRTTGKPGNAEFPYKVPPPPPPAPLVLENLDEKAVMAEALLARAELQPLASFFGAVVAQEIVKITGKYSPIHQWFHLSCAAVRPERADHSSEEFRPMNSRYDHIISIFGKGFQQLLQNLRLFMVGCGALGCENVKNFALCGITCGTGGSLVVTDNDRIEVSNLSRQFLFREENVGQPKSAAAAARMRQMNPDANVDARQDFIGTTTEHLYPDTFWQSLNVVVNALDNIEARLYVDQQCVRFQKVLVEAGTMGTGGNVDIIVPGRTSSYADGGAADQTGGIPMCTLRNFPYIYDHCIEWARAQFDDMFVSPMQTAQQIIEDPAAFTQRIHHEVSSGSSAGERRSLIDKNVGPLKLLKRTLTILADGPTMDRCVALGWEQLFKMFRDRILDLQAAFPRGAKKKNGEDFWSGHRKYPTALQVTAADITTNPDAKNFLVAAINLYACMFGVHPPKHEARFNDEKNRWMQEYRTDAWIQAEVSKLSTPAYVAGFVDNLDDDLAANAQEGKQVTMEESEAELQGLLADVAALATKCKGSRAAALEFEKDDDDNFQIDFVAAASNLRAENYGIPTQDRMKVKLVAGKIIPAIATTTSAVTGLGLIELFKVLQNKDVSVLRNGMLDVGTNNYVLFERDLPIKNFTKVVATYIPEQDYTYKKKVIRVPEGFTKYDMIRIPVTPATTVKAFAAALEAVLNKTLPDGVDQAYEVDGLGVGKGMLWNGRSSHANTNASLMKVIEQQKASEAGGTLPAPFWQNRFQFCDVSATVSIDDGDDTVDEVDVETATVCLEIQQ
As to the kind of experiment: Leishmania donovani Ubiquitin Activating Enzyme (LdE1). As to conditions: 30 µM. Type of test: functional.

Test [3] addresses AMP-activated protein kinase, AMPK (Homo sapiens) (UniProt P54646+O43741+P54619+Q9UGJ0+Q9Y478+Q13131+Q9UGI9). As to the kind of experiment: AMP-dependent Kinase enzyme assay. An in vitro enzyme assay that detects ADP turnover that is directly proportional to AMPK activity. This uses naive AMPK that is activated during the assay with MK-8722. It is filed as functional. Conditions: 30 µM.

Test [4] has as its target Sialic acid-binding Ig-like lectin 9 (Homo sapiens) (UniProt Q9Y336). In words: Hs-Siglec9 ALPHAscreen SOP 20170721. As to conditions: 10 µM. On the technique in general: Alpha assays give light when donor and acceptor beads are brought close together.
A further test concerns Trypanosoma cruzi. As to the kind of experiment: Trypanosoma cruzi phosphomannomutase and mannose-1-phosphate guanylyltransferase assay. It is filed as functional. As to conditions: 10 µM.
Test [5] concerns the target T2, Arginase-2, mitochondrial (Homo sapiens) (UniProt P78540).
T2 sequence (whole entry): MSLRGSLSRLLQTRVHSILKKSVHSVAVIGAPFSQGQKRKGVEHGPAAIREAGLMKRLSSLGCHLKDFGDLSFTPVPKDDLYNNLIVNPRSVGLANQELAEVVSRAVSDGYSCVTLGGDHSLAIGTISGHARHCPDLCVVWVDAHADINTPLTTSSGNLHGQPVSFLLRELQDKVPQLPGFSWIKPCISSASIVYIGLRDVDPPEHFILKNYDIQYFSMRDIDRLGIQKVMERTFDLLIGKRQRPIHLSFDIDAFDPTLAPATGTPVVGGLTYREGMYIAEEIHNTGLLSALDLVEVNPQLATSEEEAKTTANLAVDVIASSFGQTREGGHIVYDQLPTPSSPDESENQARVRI
As to the kind of experiment: in vitro enzyme assay to detect the production of urea directly proportional to the activity of Arginase II. Further: in the data most compounds retested in dose-response had high values. It is filed as functional. Conditions: 33.3 µM.

The target of test [6] is T3, Proteasome subunit beta (Trypanosoma cruzi) (UniProt O96673).
T3 sequence (whole entry): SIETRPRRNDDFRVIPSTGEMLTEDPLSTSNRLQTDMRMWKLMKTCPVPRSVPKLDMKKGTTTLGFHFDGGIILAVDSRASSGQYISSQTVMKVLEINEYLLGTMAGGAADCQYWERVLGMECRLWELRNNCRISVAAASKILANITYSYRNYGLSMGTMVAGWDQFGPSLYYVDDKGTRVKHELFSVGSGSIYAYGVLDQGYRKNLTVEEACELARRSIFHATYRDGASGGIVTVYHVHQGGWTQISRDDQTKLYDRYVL
In words: Trypanosoma cruzi proteasome chymotrypsin-like activity (TcProtChymo) assay. Further: in the data most compounds retested in dose-response had high values. Type of test: functional. As to conditions: 9.37 µM.

For a further test, the species on record is Homo sapiens. In words: To identify inhibition of the IFN signalling (Jak-Stat) pathway via expression of an eGFP reporter gene under the control of an IFN-stimulated response element (ISRE) containing MxA promoter. As to conditions: 30 µM. It is filed as functional. A general note: In a reporter assay the amount or activity of a reporter protein is the signal.

Test [7] has as its target T4, Tyrosyl-tRNA synthetase, putative (Trypanosoma cruzi (strain CL Brener)) (UniProt Q4DSP6).
T4 sequence (whole entry): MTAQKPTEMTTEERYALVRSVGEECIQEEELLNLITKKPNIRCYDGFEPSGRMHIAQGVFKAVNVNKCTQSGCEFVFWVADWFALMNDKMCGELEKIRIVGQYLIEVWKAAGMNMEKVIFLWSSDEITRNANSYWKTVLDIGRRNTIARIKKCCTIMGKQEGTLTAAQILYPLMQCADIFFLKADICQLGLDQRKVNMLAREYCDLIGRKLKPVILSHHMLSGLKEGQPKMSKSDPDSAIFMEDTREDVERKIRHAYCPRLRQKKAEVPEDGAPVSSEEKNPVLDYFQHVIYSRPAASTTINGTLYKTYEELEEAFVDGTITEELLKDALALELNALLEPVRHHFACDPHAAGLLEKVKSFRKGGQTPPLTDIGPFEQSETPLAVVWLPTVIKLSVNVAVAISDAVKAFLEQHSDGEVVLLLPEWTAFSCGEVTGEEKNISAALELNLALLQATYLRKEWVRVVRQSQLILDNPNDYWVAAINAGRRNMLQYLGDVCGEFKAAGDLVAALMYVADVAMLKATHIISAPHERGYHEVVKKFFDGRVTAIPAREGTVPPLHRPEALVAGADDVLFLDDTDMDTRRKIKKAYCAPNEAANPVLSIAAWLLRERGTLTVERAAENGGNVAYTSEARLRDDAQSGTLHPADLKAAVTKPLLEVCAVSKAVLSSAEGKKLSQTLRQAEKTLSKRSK
In words: Trypanosoma cruzi tyrosyl tRNA synthetase (TcYRS) _High Tyrosine SOP. Further: in the data most compounds retested in dose-response had high values. As to conditions: 30 µM. Type of test: functional.

For test [8], the target named is T4, Tyrosyl-tRNA synthetase, putative (Trypanosoma cruzi (strain CL Brener)). In words: Trypanosoma cruzi tyrosyl tRNA synthetase (TcYRS) SOP. Type of test: functional. Conditions: 30 µM.
Test [9] deals with Chromo domain-containing protein 1 (Saccharomyces cerevisiae (strain ATCC 204508 / S288c) (Baker's yeast)) (UniProt P32657). In words: ScCHD-1 Enzyme Inhibition Assay. Further: in the data most compounds retested in dose-response had high values. Type of test: functional. Conditions: 30 µM.
Sequence of Chromo domain-containing protein 1 (Saccharomyces cerevisiae (strain ATCC 204508 / S288c) (Baker's yeast)) (P32657 whole entry, the tested form may be a part): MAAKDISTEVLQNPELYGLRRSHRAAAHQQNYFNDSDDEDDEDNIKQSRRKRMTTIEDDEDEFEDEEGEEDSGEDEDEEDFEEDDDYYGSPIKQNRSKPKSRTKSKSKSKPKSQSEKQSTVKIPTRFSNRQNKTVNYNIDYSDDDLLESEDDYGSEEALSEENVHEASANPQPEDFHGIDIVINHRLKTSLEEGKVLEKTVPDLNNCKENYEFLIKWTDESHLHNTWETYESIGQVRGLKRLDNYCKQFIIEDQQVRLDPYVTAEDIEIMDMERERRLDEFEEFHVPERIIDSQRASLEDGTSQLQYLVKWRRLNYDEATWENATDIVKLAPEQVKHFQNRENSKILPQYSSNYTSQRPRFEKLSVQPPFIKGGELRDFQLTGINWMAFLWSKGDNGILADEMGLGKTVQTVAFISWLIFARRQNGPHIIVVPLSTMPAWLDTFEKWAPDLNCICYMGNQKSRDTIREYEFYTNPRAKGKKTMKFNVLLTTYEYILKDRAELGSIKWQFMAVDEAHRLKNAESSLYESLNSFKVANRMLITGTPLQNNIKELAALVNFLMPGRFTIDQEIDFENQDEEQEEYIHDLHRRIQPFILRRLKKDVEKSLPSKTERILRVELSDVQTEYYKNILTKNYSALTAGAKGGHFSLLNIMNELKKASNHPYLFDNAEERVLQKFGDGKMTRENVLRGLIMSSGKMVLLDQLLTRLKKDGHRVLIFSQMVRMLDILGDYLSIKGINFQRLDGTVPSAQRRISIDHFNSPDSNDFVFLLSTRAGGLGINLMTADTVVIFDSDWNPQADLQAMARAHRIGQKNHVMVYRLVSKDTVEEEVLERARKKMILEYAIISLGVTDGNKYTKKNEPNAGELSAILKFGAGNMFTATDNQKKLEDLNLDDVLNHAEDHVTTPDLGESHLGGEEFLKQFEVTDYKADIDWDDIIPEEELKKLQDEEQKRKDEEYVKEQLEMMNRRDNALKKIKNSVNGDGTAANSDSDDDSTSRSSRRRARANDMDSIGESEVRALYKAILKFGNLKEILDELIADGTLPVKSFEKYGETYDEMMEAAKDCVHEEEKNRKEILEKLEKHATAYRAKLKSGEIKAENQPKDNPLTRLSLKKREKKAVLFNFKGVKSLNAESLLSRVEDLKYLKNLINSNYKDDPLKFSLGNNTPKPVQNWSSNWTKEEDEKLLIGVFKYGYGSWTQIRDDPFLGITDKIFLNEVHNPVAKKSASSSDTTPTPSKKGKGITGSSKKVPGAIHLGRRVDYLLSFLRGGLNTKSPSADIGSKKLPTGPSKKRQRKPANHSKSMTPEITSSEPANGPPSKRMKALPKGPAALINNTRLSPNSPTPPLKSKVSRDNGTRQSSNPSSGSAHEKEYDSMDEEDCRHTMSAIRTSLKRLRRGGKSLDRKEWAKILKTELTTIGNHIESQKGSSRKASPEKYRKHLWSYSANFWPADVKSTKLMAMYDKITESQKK

SMILES strings stand for the structures. For some of these results: Potency and affinity values are given separately.

Sequence of Protein translocase subunit SecA (Escherichia coli (strain K12)) (P10408 whole entry): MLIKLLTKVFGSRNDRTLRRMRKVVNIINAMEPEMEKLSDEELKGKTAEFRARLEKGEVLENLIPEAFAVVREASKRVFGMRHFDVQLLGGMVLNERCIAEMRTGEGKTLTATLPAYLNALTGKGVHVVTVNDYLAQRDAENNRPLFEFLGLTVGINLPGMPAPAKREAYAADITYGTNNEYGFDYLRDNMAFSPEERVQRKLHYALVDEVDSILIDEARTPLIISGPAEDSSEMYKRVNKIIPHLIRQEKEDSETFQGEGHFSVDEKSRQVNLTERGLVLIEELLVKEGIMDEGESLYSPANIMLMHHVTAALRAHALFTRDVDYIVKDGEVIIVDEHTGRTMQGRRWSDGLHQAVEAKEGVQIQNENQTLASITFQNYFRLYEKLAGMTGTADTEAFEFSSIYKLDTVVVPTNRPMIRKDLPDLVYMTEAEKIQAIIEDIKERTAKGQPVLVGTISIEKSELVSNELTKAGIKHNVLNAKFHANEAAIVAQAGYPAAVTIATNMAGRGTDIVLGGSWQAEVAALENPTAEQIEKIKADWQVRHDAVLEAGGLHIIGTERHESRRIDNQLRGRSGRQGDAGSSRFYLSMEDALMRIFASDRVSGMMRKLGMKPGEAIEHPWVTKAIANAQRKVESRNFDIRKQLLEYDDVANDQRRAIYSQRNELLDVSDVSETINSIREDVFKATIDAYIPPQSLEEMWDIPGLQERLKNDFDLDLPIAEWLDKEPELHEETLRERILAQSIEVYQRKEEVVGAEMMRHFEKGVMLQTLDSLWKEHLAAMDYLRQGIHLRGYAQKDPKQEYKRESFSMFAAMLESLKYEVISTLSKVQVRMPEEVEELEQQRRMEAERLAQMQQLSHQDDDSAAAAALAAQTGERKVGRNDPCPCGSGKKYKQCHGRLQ
Sequence of Sialic acid-binding Ig-like lectin 9 (Homo sapiens) (Q9Y336 whole entry): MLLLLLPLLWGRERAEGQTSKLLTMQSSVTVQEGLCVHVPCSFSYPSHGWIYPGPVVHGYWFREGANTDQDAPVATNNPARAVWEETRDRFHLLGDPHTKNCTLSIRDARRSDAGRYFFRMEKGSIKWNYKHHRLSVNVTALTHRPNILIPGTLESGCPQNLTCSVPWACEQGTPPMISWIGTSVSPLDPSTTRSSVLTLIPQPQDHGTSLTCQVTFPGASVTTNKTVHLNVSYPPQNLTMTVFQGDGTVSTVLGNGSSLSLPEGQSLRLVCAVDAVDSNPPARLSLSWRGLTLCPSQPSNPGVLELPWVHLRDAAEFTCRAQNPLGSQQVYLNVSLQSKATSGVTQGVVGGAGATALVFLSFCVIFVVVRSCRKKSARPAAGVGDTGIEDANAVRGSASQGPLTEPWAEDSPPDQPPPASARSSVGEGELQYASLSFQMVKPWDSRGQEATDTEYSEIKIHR

As for `c1cnc2c(c1)cc([C@H]1CCCO1)n2CCN1CCOCC1`, the Percent Effect in test [1] is -4.11%; in test [2] it was 9.46%; in test [3], 14.2%; in test [4] it was 5.59%; with Trypanosoma cruzi it was -0.593%; in [5], -5.8%. Besides, the Percent Effect in test [6] is 3.9%; in the test filed under Homo sapiens, 3.93%; in test [7], 1.07%; in test [8], 11.7%; in [9], -13.8%.
As for `COc1cc2cc(C(=O)N[C@@H](C)C(=O)O)n(C)c2c(OC)c1OC`, the Percent Effect in test [1] was 0.309%; in [2], 4%; in test [3], 0.773%; in test [4], 3.31%; in the test with Trypanosoma cruzi it was -5.89%; in test [5], -12.8%. In addition, the Percent Effect was 13.1% in [6]; 0.994% in the test listed under Homo sapiens; 8.47% in test [7]; 7.69% in [8]; -9.47% in test [9].
For the molecule `Cc1nc(C(C)(C)NC(=O)Nc2cccc(C#N)c2)no1`, the Percent Effect is -4.07% in test [1]; 5.48% in test [2]; 3.16% in test [3]; 8.84% in test [4]; 8.81% in the test on Trypanosoma cruzi; -0.455% in test [5]. In addition, the Percent Effect is 15.1% in test [6]; 3.14% in the test listed under Homo sapiens; 5.38% in test [7]; 15% in test [8]; -4.58% in test [9].
For `CCn1cc(CN2CCCN(C(=O)C3=NN(C)C(=O)CC3)CC2)cn1`, the Percent Effect in [1] was 0.989%; in [2] it was 18.2%; in [3], 0.0374%; in [4], -13.6%; in the test with Trypanosoma cruzi, -0.686%; in test [5], 6.11%. Besides, the Percent Effect is 13.7% in test [6]; 29.5% in the test filed under Homo sapiens; 5.71% in test [7]; 0% in test [8]; -17.5% in test [9].
Take `C[C@@H]1CN(C2(C(=O)N3CCCCCC3)Cc3ccccc3C2)C[C@H](C)O1`: the Percent Effect is -2.48% in [1]; 6.94% in test [2]; -6.6% in test [3]; 11% in [4]; 6.51% in the test on Trypanosoma cruzi; 3.97% in [5]. Moreover, the Percent Effect in test [6] was -0.702%; in the test filed under Homo sapiens, -2.77%; in test [7], 2.1%; in [8] it was 2.56%; in test [9] it was -1.63%.
`c1cc(C2CCCN2Cc2nnnn2C2CC2)cs1` (stereo unspecified): the Percent Effect in test [1] is -2.2%; in [2], 4.17%; in test [3], -9.7%; in test [4], -8.8%; in the test on Trypanosoma cruzi it was -4.18%; in [5] it was 0%. Further, the Percent Effect was found to be 21.2% in test [6]; 0.525% in the test listed under Homo sapiens; 6.32% in [7]; 10.3% in test [8]; 2.21% in [9].
As for `CC1CN(Cc2nccn2C)CCN1c1ccc2nncn2n1` (stereo unspecified), the Percent Effect in [1] is -5.26%; in [2] it was 10.4%; in [3], -8.38%; in test [4], 12.5%; with Trypanosoma cruzi, 5.62%; in test [5] it was 2.85%. Also, the Percent Effect is 9.29% in [6]; 7.44% in the test listed under Homo sapiens; 5.83% in test [7]; 21.9% in test [8]; -9.26% in test [9].
In the case of `O=C(NCCc1ccc(Cl)s1)NCc1nnc2n1CCC2`, the Percent Effect in test [1] is -5.75%; in test [2], 18.4%; in test [3], -1.91%; in test [4], -9.75%; in the test on Trypanosoma cruzi, -6.07%; in test [5], -3.96%. In addition, the Percent Effect was 15.5% in test [6]; 4.94% in the test filed under Homo sapiens; 4.43% in test [7]; 11.1% in test [8]; -7.66% in test [9].
Regarding `Cc1nnc2n1CCN(Cc1csc(-c3ccc(F)cc3)n1)C2`, the Percent Effect is -4.19% in [1]; 5.41% in test [2]; -2.56% in test [3]; 4.19% in test [4]; 8.26% in the test with Trypanosoma cruzi; -4.62% in [5]. For the same molecule, the Percent Effect in test [6] was 5.75%; in the test listed under Homo sapiens, 4.35%; in test [7], 3.96%; in test [8], 15.8%; in test [9], -6.22%.
Consider `O=C(c1cc(COc2ccc3c(c2)OCO3)[nH]n1)N1CCOCC1`, for which the Percent Effect in [1] is -8.28%; in [2], -2.74%; in test [3], 9.08%; in test [4], -1.9%; in the test on Trypanosoma cruzi it was -4.37%; in [5] it was 0.798%. Further, the Percent Effect was 7.45% in test [6]; 6.61% in the test filed under Homo sapiens; -3.12% in test [7]; -3.7% in test [8]; -5.41% in test [9].
Take `CN1CCOC(CNCCc2ccccn2)C1` (stereo unspecified): the Percent Effect is -2.22% in test [1]; 20.2% in test [2]; -8.39% in [3]; -6.71% in [4]; -3.31% in the test on Trypanosoma cruzi; 5.7% in [5]. In addition, the Percent Effect in test [6] was 5.32%; in the test listed under Homo sapiens it was 16.5%; in [7], 8.37%; in test [8], 16.5%; in [9] it was -2.67%.

Source of the values: ChEMBL document CHEMBL3988442, “University of Dundee, Small-Polar-MMV Screening Library” (2021).
